For 40 compounds, cell count and activation results are on record in PubChem BioAssay AID493036 (Sanford-Burnham Center for Chemical Genomics, 2011).

Assay [1] can be described thus: NTR1-driven beta-arrestin-GFP spot formation – imaging, U2OS cells, high content, primary screen (AID 493036).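 For activation: 0% = DMSO without peptide and 100% = 100 nM NTR1 peptide.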 The note with it: agonist mode, measured here: cell count, cytotoxicity flag, at 20 µM.
For assay [2], the target named is Neurotensin receptor type 1 (Homo sapiens) (UniProt P30989). The description is as above. The note with it: agonist mode, at 20 µM, stronger effect = higher value.
Neurotensin receptor type 1 (Homo sapiens), sequence (P30989 whole entry, looked up): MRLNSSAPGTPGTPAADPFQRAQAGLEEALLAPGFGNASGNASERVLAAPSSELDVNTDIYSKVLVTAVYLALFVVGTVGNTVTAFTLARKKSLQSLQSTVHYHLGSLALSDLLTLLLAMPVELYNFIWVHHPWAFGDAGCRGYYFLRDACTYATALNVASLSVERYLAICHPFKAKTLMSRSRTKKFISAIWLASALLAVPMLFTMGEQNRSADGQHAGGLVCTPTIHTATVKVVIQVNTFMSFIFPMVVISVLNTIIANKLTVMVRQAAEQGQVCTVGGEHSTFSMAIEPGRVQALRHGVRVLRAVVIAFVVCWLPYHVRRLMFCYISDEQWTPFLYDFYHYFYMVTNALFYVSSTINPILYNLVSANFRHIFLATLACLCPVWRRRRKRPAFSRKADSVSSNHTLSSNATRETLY

SMILES strings stand for the structures. Among all 330,000 compounds or so, about 560 (0.17%) were called active.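 Rule for the calls: active = activation at or above 40% of the spot to cytoplasm intensity ratio, with at least 20 cells analyzed; inconclusive = wells under 20 cells, flagged as cytotoxic or low count; inactive = the rest.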 Only a selection was taken, and actives are over-represented in it overall.

Regarding `Cc1ccc2c(c1)C(O)(CC(=O)c1cccc(-n3cccc3)c1)C(=O)N2` (stereo not given), in assay [1], the cell count worked out at 57 cells. Besides, the activation in assay [2] is 1.6% (inactive).

Consider `COc1ccc(C2CC(=O)C=C(NCC3CCCO3)C2)cc1` (stereo not given), for which, in assay [1], the cell count was 92 cells. In addition, the activation in assay [2] was -3.9% (inactive).

Take `Cc1nn(CC(=O)Nc2ccc(C#N)cc2)c(C)c1[N+](=O)[O-]`: in assay [1], the cell count is 65 cells. In addition, in assay [2], the activation is 0.3% (inactive).

`CCOc1ccc(N(CC(=O)Nc2ccccc2F)S(=O)(=O)c2c(C)[nH]c(=O)[nH]c2=O)cc1` returned a cell count in assay [1] of 61 cells. The activation in assay [2] is -0.8% (inactive).

On to `O=S(=O)(c1ccccc1)N1CN(Cc2ccc(F)cc2)c2nc3ccccc3nc21`, for which the cell count in assay [1] was found to be 40 cells. Besides, the activation in assay [2] is 0.8% (inactive).

In assay [1], `COCc1cc(=O)[nH]c(-c2ccc(C(F)(F)F)cc2)n1` came in with a cell count of 62 cells. In addition, the activation in assay [2] was -0.3% (inactive).

For the compound `CCCCCCCCCCOC(=O)Cn1c(COc2ccc(C)cc2)[n+](C)c2ccccc21`, the cell count in assay [1] was 48 cells. Also, the activation in assay [2] is 28.5% (inactive).

As to `O=C1CN(C(=O)c2ccccc2F)C(c2ccc(F)cc2)c2cc(F)ccc2N1` (stereo not given), in assay [1], the cell count worked out at 89 cells. In assay [2], the activation is 0% (inactive).

For the compound `CCCCCCCC(=O)NC(Nc1ccccc1OC)C(Cl)(Cl)Cl` (stereo not given), the cell count in assay [1] is 50 cells. In addition, the activation in assay [2] was 2.7% (inactive).

`CCCC(C(=O)NC1CCCC1)N(C(=O)Cn1nnc(-c2ccc(C)o2)n1)c1cccc(O)c1` (stereo not given) registered a cell count in assay [1] of 48 cells. For the same compound, the activation in assay [2] was 0.6% (inactive).

Compound `CC1CCN(S(=O)(=O)c2ccc3c(ccn3CC(=O)O)c2)CC1` came in with a cell count in assay [1] of 71 cells. Besides, in assay [2], the activation was 0.7% (inactive).

The compound `COc1ccc(N2CCN(S(=O)(=O)c3ccc4c(c3)N(C(C)=O)CCO4)CC2)cc1` returned a cell count in assay [1] of 59 cells. Further, the activation in assay [2] was 1.4% (inactive).

On to `CCCCCCCCCCCCN1C(=O)CSC1c1cccnc1` (stereo not given), for which the cell count in assay [1] came to 45 cells. Further, in assay [2], the activation is 11.6% (inactive).

Compound `O=C1N(Cc2ccc3c(c2)OCO3)c2ccccc2C1(O)c1c[nH]c2ccccc12` (stereo not given) had a cell count in assay [1] of 56 cells. Further, in assay [2], the activation was 5.6% (inactive).

`COc1ccc(C)cc1-n1nnnc1SCC(=O)c1cc(C)n(Cc2ccco2)c1C` registered a cell count in assay [1] of 88 cells. The activation in assay [2] was 2.5% (inactive).

Compound `Cc1ccc(N(C(=O)c2sc(C)nc2C)C(C(=O)NC(C)(C)C)c2ccncc2)cc1` (stereo not given) gave a cell count in assay [1] of 32 cells. Also, the activation in assay [2] is -0.4% (inactive).

The compound `CCN(CC)S(=O)(=O)c1ccc(Cl)c(C(=O)NC(C)C(c2cccs2)N2CCCC2)c1` (stereo not given) had a cell count in assay [1] of 57 cells. Also, the activation in assay [2] is 0.4% (inactive).

On to `CN(C)S(=O)(=O)N1CCN(c2ccc([N+](=O)[O-])cc2)CC1`, for which, in assay [1], the cell count was determined as 47 cells. In addition, the activation in assay [2] is 0% (inactive).

As for `COc1ccc(C2=NN(c3ccccc3)C(c3cccs3)C2)cc1` (stereo not given), the cell count in assay [1] is 44 cells. Besides, the activation in assay [2] was 1.2% (inactive).

With `Oc1ccccc1C1=NN(c2ccccc2)C(c2ccccc2)C1` (stereo not given), the cell count in assay [1] is 102 cells. Also, the activation in assay [2] was 48.9% (active).

In assay [1], `CC(Sc1nn(-c2ccc(Cl)cc2)c(=S)s1)C(=O)NCC1CCCO1` (stereo not given) showed a cell count of 67 cells. Further, the activation in assay [2] was -1% (inactive).

On to `Fc1ccccc1CNC(=S)Nc1ccc(Cl)cc1`, for which, in assay [1], the cell count was 48 cells. The activation in assay [2] was 2.3% (inactive).

Consider `O=[N+]([O-])/C=C/c1ccc2c(ccn2Cc2ccccc2)c1`, for which the cell count in assay [1] was 87 cells. The activation in assay [2] was 87.3% (active).

`CCOC(=O)CN1CC23C=CC(O2)C(C(=O)Nc2ccc(F)cc2)C3C1=O` (stereo not given) yielded a cell count in assay [1] of 46 cells. Further, the activation in assay [2] was -1.6% (inactive).

In turn, `Cc1ccc(S(=O)(=O)NNC(=O)/C=C/c2cccc(F)c2)cc1` yielded a cell count in assay [1] of 75 cells. The activation in assay [2] is 0% (inactive).

As for `CCOc1ccc(CN2CCN(Cc3c[nH]c4ccccc34)CC2)cc1`, the cell count in assay [1] worked out at 62 cells. Further, the activation in assay [2] is 0.2% (inactive).

With `COc1cccc(OCc2nnc3n2N=C(c2ccccc2)C(CC(=O)O)S3)c1` (stereo not given), in assay [1], the cell count is 51 cells. The activation in assay [2] is 0.6% (inactive).

Turning to `CC(C)c1ccccc1OCC(O)CN(CC(O)COc1cccc2ccccc12)C(C)C` (stereo not given), the cell count in assay [1] is 48 cells. Besides, the activation in assay [2] is 46.1% (active).

In assay [1], `CCCC(=O)Nc1ncnc2c1ncn2[C@@H]1O[C@@H]2OP(=O)(O)OC[C@H]2[C@H]1OC(=O)CCC` returned a cell count of 60 cells. Also, the activation in assay [2] is 1.1% (inactive).

Compound `COc1ccc(C(C[N+](=O)[O-])n2nc(C)cc2C)cc1` (stereo not given) displayed a cell count in assay [1] of 64 cells. In addition, the activation in assay [2] was 47.9% (active).

As to `CCCCOc1ccc(N(CC(=O)NC(C)C)C(=O)CCC(=O)Nc2ccccn2)cc1`, the cell count in assay [1] was determined as 43 cells. Moreover, in assay [2], the activation is -1.4% (inactive).

In turn, `Cc1ccc(S(=O)(=O)N2CCOCC2)cc1NC(=O)COC(=O)c1cnccn1` gave a cell count in assay [1] of 51 cells. In addition, in assay [2], the activation was -0.4% (inactive).

In turn, `O=C1CCC(CCC(=O)N2CCCC(C(=O)c3ccc(Cl)cc3)C2)=NN1` (stereo not given) returned a cell count in assay [1] of 70 cells. The activation in assay [2] was -0.5% (inactive).

`CCOC(=O)/C(C#N)=C/c1ccc(OCC(=O)Nc2ccccc2)c(OC)c1` gave a cell count in assay [1] of 80 cells. The activation in assay [2] is -4.5% (inactive).

In assay [1], `CCOC(=O)/C(=C\c1ccc([N+](=O)[O-])cc1)C(=O)c1cc(C(C)=O)c(Nc2ccccc2)s1` displayed a cell count of 50 cells. In addition, the activation in assay [2] was 49.8% (active).

Consider `CCOC(=O)/C(=N\Nc1ccccc1[N+](=O)[O-])c1csc(Nc2ccccc2)n1`, for which the cell count in assay [1] was found to be 59 cells. In addition, the activation in assay [2] is 12.7% (inactive).

With `COc1ccc(S(=O)(=O)N2CCCCC2)cc1NC(=O)COc1ccccc1`, in assay [1], the cell count came out at 55 cells. In addition, in assay [2], the activation was 2.1% (inactive).

`COCC(C)n1c(C)cc(C(=O)CSc2cc(C)c3ccccc3n2)c1C` (stereo not given) returned a cell count in assay [1] of 54 cells. Besides, the activation in assay [2] is 5% (inactive).

In turn, `O=C(O)C1CCN(C(=O)OCc2ccccc2)CC1` had a cell count in assay [1] of 88 cells. For the same compound, in assay [2], the activation is -0.7% (inactive).

In turn, `CC1=C(C(N)=O)C(c2ccc(Br)cc2)n2ncnc2N1` (stereo not given) had a cell count in assay [1] of 82 cells. Besides, the activation in assay [2] is -1.6% (inactive).
